In the supplement of paper PMC4723716 one finds viability index data, which are given here for 90 compounds.

Each structure is given as a SMILES string. Over roughly 3,600 compounds, “viability index relative to DMSO control” has its median near 0.81; the lowest 2% begin near 0.13. The sample as a whole holds a higher share of the lowest values than the screen did.
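Also: Saponin-lysis sexual stage assay in serum-free medium: MitoTracker Red CMXRos staining plus saponin, high-content imaging, particle count per well divided by plate mean of DMSO wells.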

In this experiment the test system is Plasmodium falciparum NF54 stage V gametocytes. Kind of experiment: viability index relative to DMSO control (fraction); higher = less gametocyte killing. Particulars: 1.25 µM, incubation time: 72 h.
`c1ccc2c(c1)ccc1cc3cccc[n+]3cc12`: the viability index is 0.0821.

On to `CCOc1ccc(Nc2cc(=O)oc3ccccc23)cc1`, for which the viability index was determined as 0.618.

For `O=C(Nc1ccc(-c2nc3ccccc3[nH]2)cc1)c1ccc(-c2ccc(Cl)cc2)o1`, the viability index turned out to be 0.725.

Regarding `Cc1cc(C)n(-c2ncc(-c3ccc([N+](=O)[O-])cc3)cn2)n1`, the viability index came to 1.02.

`CCOC(=O)c1c(NC(=O)CSc2nnc(CNC(=O)c3ccc(C)c(C)c3)n2C2CCCCC2)sc2c1CCC2` returned a viability index of 0.784.

In turn, `O=[N+]([O-])c1ccc(C=NNc2nc(Nc3ccccc3)nc(Nc3ccccc3)n2)o1` registered a viability index of 0.0664.

In the case of `Fc1cccc2sc(Nc3nc(-c4ccccn4)cs3)nc12`, the viability index amounted to 0.322.

`COc1ccc(NC(=O)C2c3ccccc3C(=O)N(CC(C)C)C2c2cccs2)cc1Cl` (stereo not given) returned a viability index of 0.104.

In turn, `COc1ccccc1NC1=CC(=NS(=O)(=O)c2cccs2)c2ccccc2C1=O` returned a viability index of 0.0154.

The compound `COc1cccc(CNC(=O)Cn2ncc3c(=O)oc4ccc(C)cc4c32)c1` showed a viability index of 0.843.

Turning to `COc1ccccc1NC1=CC(=NS(=O)(=O)c2ccc(F)cc2)c2ccccc2C1=O`, the viability index was found to be 0.189.

For the compound `O=C1C=C(Nc2cccc(C(F)(F)F)c2)C(=O)c2ccccc21`, the viability index came out at 0.0673.

`CC1CC(N(C(=O)c2ccc(Cl)cc2Cl)c2ccccc2)c2ccccc2N1C(=O)c1ccc(Cl)cc1` (stereo not given) displayed a viability index of 0.723.

As to `O=c1c(=Cc2ccc(-c3ccc([N+](=O)[O-])cc3Cl)o2)sc2nc3ccccc3n12`, the viability index turned out to be 0.699.

Regarding `FC(F)(F)c1ccc(Nc2nnnc3ccccc23)cc1`, the viability index was found to be 1.04.

The compound `Cc1cccc(-c2nc3cc(NC(=S)NC(=O)c4ccc(Cl)cc4)ccc3o2)c1` yielded a viability index of 0.808.

`Cc1ccc(-c2noc(C3CCN(C(=O)Nc4ccc(C#N)cc4)CC3)n2)o1`: the viability index came out at 0.957.

As to `COc1cc(Nc2cncc(-c3ccc(C(N)=O)cc3)n2)cc(OC)c1OC`, the viability index came out at 0.0179.

In the case of `CC(=O)N(C1=C(N2CCC(C)CC2)C(=O)c2ccccc2C1=O)c1cccc(F)c1`, the viability index is 0.892.

As to `O=C(C1CCN(c2nnnn2-c2ccccc2)CC1)N1CCc2ccccc2C1`, the viability index was 0.826.

On to `COc1ccc2c(c1)OC(O)(C(F)(F)C(F)(F)F)CC2=O` (stereo not given), for which the viability index worked out at 0.6.

Compound `NC(=S)NN=Cc1cc([N+](=O)[O-])ccc1O` had a viability index of 0.176.

`C=CC[n+]1cccc2c3ccccc3ccc21` registered a viability index of 0.706.

For `COc1cc(C(=O)Nc2nnc(-c3ccccc3)o2)cc(OC)c1OC`, the viability index amounted to 0.81.

`COC(=O)c1ccc(C=NNc2cc(C)nc3ccc(OC)cc23)cc1` gave a viability index of 0.0573.

With `N=c1n(CCN2CCCCC2)c2ccccc2n1CC(O)COc1ccc(Cl)cc1` (stereo not given), the viability index was 0.746.

As to `CCCNC1=C(N(C(C)=O)c2cccc(F)c2)C(=O)c2ccccc2C1=O`, the viability index worked out at 0.0245.

In the case of `CCc1ccc2c(c1)C1(NN=C(c3ccc(C)cc3)S1)C(=O)N2` (stereo not given), the viability index stood at 0.127.

In turn, `CCCCCc1ccc(OCCCC[n+]2cccc(C)c2C)c(CCCCC)c1` gave a viability index of 0.521.

In the case of `S=C(NN=CC=NNC(=S)Nc1ccccc1)Nc1ccccc1`, the viability index amounted to 0.104.

As for `CCOc1ccc2[nH]c(=O)c(CN(CCCN3CCOCC3)C(=S)NCCCN(CC)CC)cc2c1`, the viability index is 0.814.

The compound `O=[N+]([O-])c1ccc(-c2ccc(C=NNc3nc(Nc4ccccc4)nc(Nc4ccccc4)n3)o2)cc1` showed a viability index of 0.626.

For `CC(=O)N(C1=C(N2CCOCC2)C(=O)c2ccccc2C1=O)c1ccc(I)cc1`, the viability index was 0.14.

The compound `CC(=O)N(C1=C(N2CCCC2)C(=O)c2ccccc2C1=O)c1ccc(I)cc1` yielded a viability index of 0.879.

Compound `CCN(CC)S(=O)(=O)c1ccc2[nH]cc(C(=O)NCCCN3CCN(c4ccc(OC)cc4)CC3)c(=O)c2c1` displayed a viability index of 1.14.

On to `CCN(CC)c1ccc(C=C(C#N)c2nc3ccccc3[nH]2)o1`, for which the viability index stood at 0.609.

As to `COc1ccc(C=NNc2cc(C)nc3ccc(OC)cc23)c(OC)c1`, the viability index amounted to 0.591.

`COc1cccc2c1OCC(CN1CCC(C(=O)Nc3ccc(-n4cccn4)cc3)CC1)=C2` returned a viability index of 1.03.

On to `OC1CCCCC1C1(NC(=S)Nc2ccccc2)CCCCC1` (stereo not given), for which the viability index was 1.08.

`COc1ccc(Nc2nc(NN=Cc3cccc([N+](=O)[O-])c3OC)nc(Nc3ccc([N+](=O)[O-])cc3)n2)cc1` registered a viability index of 0.469.

Turning to `CCN1C(=Cc2cccc[n+]2C)C=Cc2ccccc21`, the viability index stood at 1.01.

Compound `O=C1OC(c2ccccc2)=NC1=C(Cl)Cl` gave a viability index of 1.1.

Take `c1ccc(Nc2nc(-c3ccccn3)cs2)nc1`: the viability index stood at 0.0653.

`Cc1[nH]c2ccccc2c1C=Cc1cc[n+](C)cc1`: the viability index was determined as 1.08.

As for `COc1cc2nc(N3CCN(c4nc(N)c5cc(OC)c(OC)cc5n4)CC3)nc(N)c2cc1OC`, the viability index was 0.0192.

Regarding `COC1=C(Nc2cccc(C(F)(F)F)c2)C(=O)c2ccccc2C1=O`, the viability index came to 0.606.

`CCOC(=O)c1c(C)oc2c1C(=O)c1ccccc1C2=O` came in with a viability index of 0.902.

Compound `CCn1c(C=CN(C)c2ccccc2)[n+](CC)c2cc(Cl)ccc21` showed a viability index of 1.

`Cc1ccc(N2C(N)=NC(N)=NC2(C)C)cc1` displayed a viability index of 0.985.

In the case of `CN(C)CCNc1c2c(nc3ccccc13)CCC2`, the viability index is 0.953.

The compound `CCOC(=O)c1[nH]nc(C(=O)c2ccccc2)c1-c1ccccc1` showed a viability index of 1.27.

For `O=C(Nc1ccccc1C(=O)O)c1cccc(NC(=O)c2ccco2)c1`, the viability index amounted to 0.73.

`Cc1c(CN2CCC(N3CCC(C(=O)NC4CC4)CC3)CC2)[nH]c2c(Cl)cccc12` gave a viability index of 0.865.

`C=CCOC(=O)C1=C(C)N2CCSC2=C(C#N)C1c1ccco1` (stereo not given) registered a viability index of 1.13.

Regarding `CC(C)c1nc(N2CCN(C(=O)Nc3ccccc3)CC2)c(C#N)c2c1COC(C)(C)C2`, the viability index amounted to 0.0954.

`Cc1ccc(NC(=O)c2ccc(NCCCN3CCCCCC3)c([N+](=O)[O-])c2)cc1F` came in with a viability index of 1.51.

Regarding `Cc1ccc(-c2nc3cc(NC(=O)c4ccc([N+](=O)[O-])o4)ccc3o2)cc1Br`, the viability index is 0.0755.

Compound `Cc1cc(C)cc(NC2=C(N)C(=O)c3ccccc3C2=O)c1` showed a viability index of 0.707.

`O=C(C[n+]1cc(-c2ccc(F)cc2)n2c1CCC2)Nc1ccc(Cl)cc1`: the viability index is 1.44.

Compound `CC(C)(C)NC(=S)NN=CC=NNC(=S)NC(C)(C)C` gave a viability index of 0.299.

Compound `CC(C)(C)c1ccc(Cn2nnc3c(O)nc(C4CCN(C(=O)c5ccccc5)CC4)nc32)cc1` returned a viability index of 0.736.

Regarding `Cc1ccc(CN2C(=O)C(O)(CC(=O)c3ccccc3)c3ccccc32)cc1` (stereo not given), the viability index was 0.914.

For the compound `CCOc1ccccc1C1C(C#N)=C(SCC(=O)Nc2ccc(Cl)cc2)NC(C)=C1C(=O)Nc1ccccc1` (stereo not given), the viability index was 0.5.

For the compound `COc1cc2c(cc1OC)C(COc1ccc(F)cc1)N(C(=O)c1ccc(OC(C)C)cc1)CC2` (stereo not given), the viability index was determined as 0.66.

In the case of `O=C(CN1CCN(C(=O)c2ccco2)CC1)Nc1cc(C(F)(F)F)ccc1Cl`, the viability index was 1.11.

Turning to `O=c1c(=O)n(Cc2cccc(C(F)(F)F)c2)ccn1CCc1ccccc1`, the viability index came out at 0.751.

In the case of `Cc1ccc2c(c1)C(C)(c1ccc(Cl)cc1)CC(C)(C)N2C(=O)COc1ccc2ccccc2c1` (stereo not given), the viability index turned out to be 0.826.

`CC1CCc2c(sc(NC(=O)c3ccccc3F)c2C(=O)NCc2ccccc2)C1` (stereo not given) gave a viability index of 1.42.

In the case of `CC1(C)Cc2c(sc(NC(=O)CCl)c2C#N)CO1`, the viability index is 0.556.

On to `Cc1ccnc(Nc2nc(-c3ccc(Cl)cc3)cs2)c1`, for which the viability index was 0.938.

The compound `CCN(CC)c1ccc(N=Cc2ccc(Sc3nc4ccccc4s3)o2)cc1` registered a viability index of 1.17.

Compound `CC(=O)c1ccc(N2CCN(Cc3cc(-c4ccnc5cc(Cl)ccc45)ccc3O)CC2)cc1` came in with a viability index of 0.433.

Turning to `O=[N+]([O-])c1ccc(N2CCN(C(=S)Nc3ccccc3)CC2)cc1`, the viability index stood at 0.967.

As to `COc1cnc(-c2ccccn2)nc1N1CCCC1`, the viability index was 0.0429.

For `Oc1c(C(Nc2ccccn2)c2ccc(Br)cc2)ccc2cccnc12` (stereo not given), the viability index is 1.1.

`O=[N+]([O-])c1ccc(N2CCCN(C(=S)Nc3ccccc3)CC2)nc1`: the viability index worked out at 0.0788.

`CC(=O)N(C1=C(N(C)C)C(=O)c2ccccc2C1=O)c1cccc(F)c1`: the viability index is 0.0612.

`Cc1nc2sccn2c1-c1csc(Nc2ccccn2)n1` gave a viability index of 0.89.

`O=C(Nc1ccc2nc3n(c(=O)c2c1)CCCCC3)C(=O)N1CCN(c2cccc(Cl)c2)CC1` had a viability index of 0.432.

`Cc1cc(Nc2cccc([N+](=O)[O-])c2)nc2cc(O)ccc12` returned a viability index of 0.819.

Regarding `CNC1=C(N(Cc2ccc(Cl)c(Cl)c2)C(C)=O)C(=O)c2ccccc2C1=O`, the viability index was 0.

On to `COc1cccc(OC)c1C(=O)Nc1cc(C(F)(F)F)ccc1Cl`, for which the viability index stood at 0.971.

Consider `C=CCCC(=O)N1CCC(C(=O)Nc2ccc(-c3nc4ccccc4o3)cc2)CC1`, for which the viability index was 0.846.

Take `CCCC(=O)N1CCN(c2nc(Cc3ccccc3)c3c(c2C#N)CC(C)(C)OC3)CC1`: the viability index was determined as 0.568.

Regarding `COc1cccc(CNc2cc(C(=O)NCCNC(C)=O)cc(S(=O)(=O)N(C)C)c2)c1OC`, the viability index was 1.32.

Regarding `Oc1c(CN2CCN(Cc3ccc4cccnc4c3O)CC2)ccc2cccnc12`, the viability index worked out at 0.601.

Turning to `c1ccc2nc3c(nnc4ccccc43)nc2c1`, the viability index came to 0.092.

Turning to `CC[n+]1c(SC)ccc2cc(OC)ccc21`, the viability index is 0.681.

For the compound `CCC(=O)N(C1=C(NC)C(=O)c2ccccc2C1=O)C(C)C`, the viability index was 0.601.

With `Cc1cccc(NC(=O)C2C3C=CC4(O3)C2C(=O)N(CC2COc3ccccc3O2)C4C(=O)NC2CCCC(C)C2C)c1` (stereo not given), the viability index was 1.33.
